Screens (PubChem BioAssay)
PrP UTR inh = inhibition of PrP 5' UTR reporter expression; cell-based PrP 5' UTR mRNA reporter, plate reader; inhibition, % (concentration not given with the values); 0.35% of 340,000 active; AID 488862, 2010; in the data active = inhibition above about 52%; note: 0 = median of the neutral control wells
BJeLR lethal = MLPCN primary cell-based screen for lethality selective to Ras in HRASV12 cells; BJeLR (HRASV12) viability, CellTiter-Glo ATP luminescence, 48 h; inhibition, % (concentration not given with the values); 0.17% of 300,000 active; AID 1554, 2009; in the data active = inhibition above about 50%
PrPC surface inh = inhibitors of human cell surface prion protein PrPC, primary screen, cell-based, TR-FRET; inhibition, % at 13.8 µM; Major prion protein (Homo sapiens), P04156; TR-FRET read-out; 0.43% of 370,000 active; in the data active = inhibition above about 24%; note: 0% = median of the test wells and 100% = reference compound wells
MazF activator = activators of E. coli MazEF toxin-antitoxin RNase, primary screen, biochemical, fluorescence, uHTS; Endoribonuclease toxin MazF (Escherichia coli (strain K12)), P0AE70; FAM/BHQ RNA-DNA oligo cleavage fluorescence, 5 h; activation, % at 20 µM; 0.32% of 350,000 active; AID 504720, 2011; in the data active = activation above about 50%
PrPC confirm = confirmation of inhibitors of cell surface human prion protein, confirmation, cell-based, TR-FRET; inhibition, % at 13.8 µM; AID 743200, 2013; 65% of 1,500 active; cell surface PrPC level; shares compounds with PrPC surface inh; in the data active = inhibition above about 25%
LD9 cytotox = cytotoxicity in LD9 cells, cytotoxicity control for cell surface PrPc inhibitor project, cell-based, luminescence, high throughput | shares compounds with PrPC surface inh | luminescence viability | inhibition, % at 13.8 µM | 29% of 1,500 active | AID 743201, 2013; in the data active = inhibition above about 9.5%
Active calls of the source: *; · = no result shown. The list is not random: actives were taken first. Their share in the collection is about 1.1%.

SMILES	PrP UTR inh	BJeLR lethal	PrPC surface inh	MazF activator	PrPC confirm	LD9 cytotox
O=C(NC(C(=O)N1CCCC1C(=O)NC1CCCC1)c1ccccc1)c1cccs1 (stereo not drawn)	·	·	-5	·	·	·
CCC1(c2ccc(Cl)cc2)NC(=S)N(c2ccccc2)N1 (stereo not drawn)	-16	-8	-6	-9	·	·
Cc1csc(NC(=O)c2cc3c(s2)CCCC3)n1	-9	6	26*	12	20	7
Cc1ccccc1C(=O)N[C@H](C(=O)N1CCC[C@H]1C(=O)NCCc1ccccc1Cl)C(C)C	·	·	-3	·	·	·
NS(=O)(=O)c1c(Sc2ccccc2C(=O)O)ccc2ccccc12	-12	-4	34*	9	53*	-5
CC(C)CC(=O)N1CCC(C(=O)NCC2COc3ccccc3O2)CC1 (stereo not drawn)	·	·	-4	·	·	·
CC(=O)Nc1ccc(Nc2nc(-c3ccccc3)nc3ccccc23)cc1	-17	3	30*	11	18	17*
Nc1ccc2ncccc2c1N	-15	·	1	15	·	·
O=C(CSc1ccccc1)NCCc1ccccc1	-45	0	-1	-5	·	·
COc1ccc(NC(=O)c2cc(-c3ccc(F)cc3C)n[nH]2)cc1OC	·	·	25*	·	13	8
Cc1csc(NC(=O)c2cc3c(s2)CCCCC3)n1	49	14	25*	6	16	1
CN1C2CCC1CC(=NO)C2	-9	9	84*	-2	5	0
N#Cc1ccc(NC(=O)CCc2nc3ccccc3s2)cc1	-18	2	5	29	·	·
O=C(O)CSc1ncnc2sc3c(c12)CCCC3	-25	-3	30*	3	53*	-10
CCN1C=C(Cc2ccccc2C)C2=C(C1)C(c1ccccc1C)C(C#N)=C(N)O2 (stereo not drawn)	-20	-3	-4	-4	·	·
Clc1cccc(CNc2nc(-c3ccccn3)nnc2-c2ccccc2)c1	·	·	29*	·	37*	43*
CC(=O)Nc1ccc(Sc2ccc([N+](=O)[O-])o2)cc1	-13	·	69*	8	29*	22*
COC(=O)c1cc2c(c3c4cc(OC)ccc4n(C(=O)c4ccccc4)c13)C(=O)N(C1CCCCC1)C2	·	·	0	·	·	·
CNC(=O)c1cc(Oc2ccc(NC(=O)Nc3ccc(Cl)c(C(F)(F)F)c3)cc2)ccn1	31	·	27*	1	17	6
CC(C)[C@@H]1NC(=O)[C@H]2C[C@@]3(C)c4ccccc4N[C@H]3N2C1=O	·	·	-6	·	·	·
CCOC(=O)N1CCN(C(=O)C[C@@H]2C(=O)N(Cc3ccc(OC)cc3)C3=CCN(C(=O)OC(C)(C)C)C[C@]32C(=O)OCC)CC1	·	·	-13	·	·	·
O=[N+]([O-])c1ccc(N2CCOCC2)c2c1no[n+]2[O-]	·	·	29*	0	45*	98*
COC(=O)C1=C(C)N(CC(C)C)C(=S)NC1c1ccc(-c2ccccc2)cc1 (stereo not drawn)	·	·	25*	·	14	0
Clc1ccc(/C=N/NC2=Nc3cccc4cccc2c34)cc1	-78	-1	-5	16	·	·
CCOC(=O)[C@]12CCCC=C1N(CCCOC)C(=O)[C@@H]2CC(=O)NCc1ccccc1	·	·	-11	·	·	·
SMILES	PrP UTR inh	BJeLR lethal	PrPC surface inh	MazF activator	PrPC confirm	LD9 cytotox
O=C(CSc1ncnc2ccccc12)NCCc1ccccc1	-25	-1	62*	4	79*	-8
CC(C)Cc1nc(Nc2ccccc2C#N)c2nnn(Cc3ccccc3)c2n1	-44	-10	29*	-1	13	0
COc1cc(NC(=O)[C@@H](Cc2ccccc2)NC(=O)[C@H]2O[C@@H](n3ccc(=O)[nH]c3=O)[C@H](O)[C@@H]2O)cc(OC)c1OC	·	·	-4	·	·	·
Cc1cccc(C)c1NC(=O)[C@H]1CC(=O)O[C@@H]1c1ccccc1	·	·	6	·	·	·
Cc1ccc(OCC(O)CNC2CCCC2)c(C)c1 (stereo not drawn)	-22	5	-2	6	·	·
COc1ccc(CNC(=O)OC2CC3CC2[C@H]2CCCCN2C3)cc1 (stereo partly drawn)	·	·	6	·	·	·
N#Cc1cc2cc3c(cc2nc1SCC(=O)N1CCCC1)OCCO3	-56	-4	·	1	·	·
COc1ccc(C(C(=O)NC2CCCC2)N(C(=O)c2snc(-c3ccc(F)cc3)c2N)c2ccc(OC)cc2)cc1 (stereo not drawn)	-32	4	46*	-3	60*	0
CCC(C)n1ncn(-c2ccc(N3CCN(c4ccc(O)cc4)CC3)cc2)c1=O (stereo not drawn)	-2	-20	25*	-5	30*	-8
COc1ccc(CN(C)C(=O)[C@@H](Cc2ccccc2)NC(=O)[C@H]2O[C@@H](n3ccc(N)nc3=O)[C@H](O)[C@@H]2O)cc1OC	·	·	1	·	·	·
CC(C)c1nc(SCC(=O)NC2CCCC2)c2ccccc2n1	-20	-11	16	10	·	·
CNC(=S)/N=C/NOCc1ccc(Cl)cc1Cl	-31	3	36*	1	45*	35*
CCOC(=O)c1c(C)[nH]c(C(=O)OCC(=O)Nc2sccc2C(N)=O)c1C	-44	16	33*	-17	18	44*
CNC(=O)NC(=O)CSc1nc(-c2cccs2)c(C#N)c(=O)[nH]1	-51	2	120*	0	124*	-3
COC(=O)C1=C(C)N(C)C(=NCc2ccccc2)NC1c1cccc(Cl)c1 (stereo not drawn)	·	·	-13	·	·	·
COc1cccc(NC2c3ccccc3C(=O)N2Cc2ccccc2Cl)c1 (stereo not drawn)	-5	4	29*	-8	7	-4
CCCCCCn1c(=O)n2n(c1=O)C[C@]1(OC(=O)Nc3cccs3)CN(S(=O)(=O)c3ccc(C)cc3)C[C@]1(O)C2	·	·	25*	9	5	0
O=C(Nc1nnc(CC(c2ccccc2)c2ccccc2)s1)c1ccco1	-8	14	40*	9	42*	-7
COc1cc2c(C#N)c(N3CCOCC3)nc(N)c2c(N)n1	3	-17	2	20	·	·
CSc1nc(-c2cccs2)c(C#N)c(=O)[nH]1	-41	-6	59*	-2	87*	-1
Cc1cccc(NC(=O)Nc2nc3ncccn3c2-c2ccc(F)cc2)c1	·	·	-10	·	·	·
Cc1ccc(S(=O)(=O)NCC2CCN(C(=O)C(=O)c3cc4ccccc4o3)CC2)cc1	·	·	1	·	·	·
CC(C)(C)c1ccc(CNc2nc(-c3ccccn3)nnc2-c2ccccc2)cc1	·	·	24*	·	38*	33*
Clc1ccc(Nc2ncnc3ccc(Br)cc23)cc1	-7	6	30*	31	44*	4
Cc1ccccc1-c1cccc2[nH]c3c(c12)CCN1C(=O)[C@H]2[C@H](C)ON(C)[C@H]2C[C@@H]31	·	·	8	·	·	·
CCO[C@H]1OC(C(=O)Nc2ccccc2)=C[C@@H](c2ccc(C(F)(F)F)cc2)[C@@H]1CCCO	-18	-4	31*	4	6	-3
O=C(CCNS(=O)(=O)c1ccc(OC(F)(F)F)cc1)N1CCCC1	-14	·	-13	1	·	·
